Holding throughout (format): functional
Experiment [1] concerns the target Solute carrier family 2, facilitated glucose transporter member 1 (Homo sapiens) (UniProt P11166). As to the kind of experiment: ST_JUDE_LEISH: Cytotoxicity at 2uM final concentration against transgenic Leishmania Mexicana promastigotes LmGLUT1 that are glucose transport deficient and complemented with the human glucose transporter GLUT1. Activity is measured by DNA content using SYBR green in vitro.

Experiment [2] concerns the target Hexose transporter 1 (Plasmodium falciparum) (UniProt O97467). As to the kind of experiment: ST_JUDE_LEISH: Cytotoxicity at 2uM final concentration against transgenic Leishmania Mexicana promastigotes LmPfHT that are glucose transport deficient and complemented with the Plasmodium falciparum hexose transporter. Activity is measured by DNA content using SYBR green in vitro.

Experiment [3] addresses Glucose transporter (Leishmania mexicana) (UniProt O61059). Description: ST_JUDE_LEISH: Cytotoxicity at 2uM final concentration against transgenic Leishmania Mexicana promastigotes LmGT2 that are glucose transport deficient and complemented with the L. Mexicana glucose transporter 2. Activity is measured by DNA content using SYBR green in vitro.

Molecules are shown by their SMILES.

Solute carrier family 2, facilitated glucose transporter member 1 (Homo sapiens), sequence (P11166 whole entry): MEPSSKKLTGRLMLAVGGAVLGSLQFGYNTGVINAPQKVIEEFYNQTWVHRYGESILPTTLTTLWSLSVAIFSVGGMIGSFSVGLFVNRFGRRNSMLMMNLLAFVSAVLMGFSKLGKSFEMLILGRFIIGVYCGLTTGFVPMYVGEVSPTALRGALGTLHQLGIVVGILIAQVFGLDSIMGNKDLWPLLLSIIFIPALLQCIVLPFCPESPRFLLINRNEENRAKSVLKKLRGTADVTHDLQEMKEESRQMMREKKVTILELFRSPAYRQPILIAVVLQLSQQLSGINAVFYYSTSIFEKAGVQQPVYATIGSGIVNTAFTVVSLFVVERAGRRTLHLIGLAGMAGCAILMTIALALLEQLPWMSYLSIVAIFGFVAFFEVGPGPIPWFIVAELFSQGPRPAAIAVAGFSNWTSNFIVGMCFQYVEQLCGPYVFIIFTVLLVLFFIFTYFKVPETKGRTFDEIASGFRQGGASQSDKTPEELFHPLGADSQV

Regarding `COc1cc(NC(=O)N2CCOC(CCN3CCC(c4ccccc4)CC3)(c3ccc(Cl)c(Cl)c3)C2)cc(OC)c1` (centres undefined), the inhibition in experiment [1] was 0.76%; in experiment [2] it was 1.73%; in experiment [3] it was -1.37%.

Consider `COc1cccc(OC)c1-c1ccccc1NC(=O)N1CCCc2cc(C)ccc21`, for which the results for the inhibition in experiment [1], in experiment [2] and in experiment [3] were 2.46%, 2.69% and 2.07%, respectively.

As for `COc1ccc(O)cc1Cc1cnc2nc(N)nc(N)c2c1C`, the results for the inhibition in experiment [1], in experiment [2] and in experiment [3] were -0.06%, 1.16% and 0.83%, respectively.

(Values after ChEMBL document CHEMBL3433997, “St. Jude Leishmania screening dataset” (2016).)
